Assay results published in PubChem BioAssay (NCI).
This is part of a sample that, as a whole, favours compounds with a hit. Of some 79,000 tested, about 15% had one in any assay. No stated cut-off is given here; in the data, active means growth inhibition above about 70%; inactive means the rest.

Key:
[1] = NCI Yeast Anticancer Drug Screen. Data for the rad50 strain (AID 155);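 further: 0% = growth of vehicle-only cultures of the same strain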; settings: S. cerevisiae rad50 strain growth inhibition; at 50.0 µM; active compounds read high
In short: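 Readout: growth inhibition relative to vehicle-treated cultures. Compound exposure was carried out in a genetically defined yeast strain deficient in DNA damage repair.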

[2] = NCI Yeast Anticancer Drug Screen. Data for the mec2-1 strain (AID 157); settings: S. cerevisiae mec2-1 strain, at 50.0 µM, active compounds read high
In short: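 Strain: mec2-1 (DNA repair/cell cycle alteration). Compound exposure, then growth measured; inhibition expressed relative to vehicle.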

[3] = NCI Yeast Anticancer Drug Screen. Data for the sgs1 mgt1 strain (AID 161);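 further: 0% = growth of cultures given vehicle only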; settings: S. cerevisiae sgs1 mgt1 strain, at 50.0 µM, active compounds read high
In short: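 Genetically altered yeast, compound exposure, growth inhibition relative to vehicle.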

[4] = NCI Yeast Anticancer Drug Screen. Data for the cln2 rad14 strain (AID 165);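 further: 0% = growth equal to vehicle treated cultures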; settings: S. cerevisiae cln2 rad14 strain, at 50.0 µM, active compounds read high
In short: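 Compounds are applied to the cln2 rad14 yeast strain, and growth is then compared with that of vehicle-treated cultures to give inhibition.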

[5] = NCI Yeast Anticancer Drug Screen. Data for the bub3 strain (AID 167); settings: S. cerevisiae bub3 mutant strain, at 50.0 µM, active compounds read high
In short: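 Readout: yeast growth inhibition, expressed relative to vehicle-only wells. The test organism is a mutant strain from a panel with lesions in DNA repair or checkpoint genes.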

[6] = NCI Yeast Anticancer Drug Screen. Data for the mlh1 rad18 strain (AID 175); settings: S. cerevisiae mlh1 rad18 strain growth inhibition; at 50.0 µM; active compounds read high
In short: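 Read-out is yeast growth inhibition, calculated against vehicle-only controls. The compound was applied to a strain engineered with DNA damage repair alterations.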

Measured: growth inhibition

COc1cccc(/C=C2\S/C(=N/Nc3nc(C)c(C)s3)NC2=O)c1O
inactive: [1] 7.7% | [2] 16.3% | [3] 20.8% | [4] 18% | [5] -8.65% | [6] 2.2%

COc1ccc(C2c3cc4c(cc3OC(N3CCOCC3)C2C)OCO4)c(OC)c1OC (stereo not given)
inactive: [1] 2.45% | [2] 5.4% | [3] 14% | [4] -1.1% | [5] 11.8% | [6] 21.7%

COc1cc2cccc(N=Cc3ccccc3Cl)c2cc1OC
inactive: [1] -8.7% | [2] -7.4% | [3] -11.3% | [4] 27.9% | [5] 8.55% | [6] -3.8%

CC(CN1CCCC1)OC(=O)C(c1ccccc1)C1CCCC1 (stereo not given)
inactive: [1] 6.15% | [2] -20.9% | [3] 20.1% | [4] -50.2% | [5] -4.85% | [6] -14.2%

CC1COB(c2ccccc2)OCC(C)N1CNC(=O)C1=C(O)C2(O)C(O)=C3C(=O)C4C(O)=CC=CC4C(C)(O)C3CC2C(N(C)C)C1=O (stereo not given)
inactive: [1] -8.75% | [2] 33.2% | [3] 34.6% | [4] -16.6% | [5] -6.85% | [6] 38.6%

O=C1OC2C(O)C3CC1C2O3 (stereo not given)
inactive: [1] -8.15% | [2] -6.05% | [3] -5.5% | [4] -6.85% | [5] -2.25% | [6] 0.45%

Cc1ccc(NC(=O)c2cc3c(cc2Cl)Sc2nccn2S3(=O)=O)cc1
inactive: [1] 21.7% | [2] 11.3% | [3] 12.7% | [4] -25.9% | [5] 11.4% | [6] 39.1%

CN(C)C=Nc1ccc(F)cc1
inactive: [1] -16.1% | [2] -5.6% | [3] -11.4% | [4] -20.1% | [5] -1.8% | [6] -2.1%

C/C(=N/NC(=S)Nc1ccccc1Cl)c1cccc(/C(C)=N\NC(=S)Nc2ccccc2Cl)n1
inactive: [1] 39.4% | [2] 16.9% | [3] 39.8% | [4] 6.3% | [5] 32.1% | [6] 24.7%

CCOC(=O)C1(C(=O)OCC)CC(CCC#N)(CCC#N)C(=O)C(CCC#N)(CCC#N)C1
inactive: [1] -2.15% | [2] -5.5% | [3] 1.55% | [4] -3.1% | [5] -11.4% | [6] -26.8%

COC(=O)C1=C(C(=O)OC)N(C(C)C)[C@H]2C(C(=O)OC)=C(C(=O)OC)N(C(C)C)[C@@H]12
inactive: [1] 0.2% | [2] -9.75% | [3] -19.4% | [4] 5.75% | [5] -34.8% | [6] 13.3%

COc1ccc(C(=O)c2ccccc2C(=O)c2ccc(OC)cc2)cc1
inactive: [1] -22.1% | [2] 16.1% | [3] -1.4% | [4] -37.8% | [5] -7.7% | [6] 6.95%

CCN(CC)CCNc1ncnc2c1cnn2C
inactive: [1] 7.7% | [2] 1.8% | [3] -17.9% | [4] -4.5% | [5] -20.9% | [6] -8.9%

Oc1[nH]c2ccccc2c1N=NC1=NCCCCN1
inactive: [1] -33.2% | [2] -36.5% | [3] -6.65% | [4] 15.7% | [5] -3.35% | [6] -14.7%

NC(Cc1ccc(O)cc1)C(=O)OCc1ccccc1 (stereo not given)
inactive: [1] -6.45% | [2] 0.5% | [3] 15.1% | [4] -11.2% | [5] 34.2% | [6] -3.75%

C[C@H](CCc1nc(C#N)c(N)o1)[C@H]1CC[C@H]2[C@@H]3[C@@H](O)CC4C[C@@H](O)CC[C@]4(C)[C@H]3C[C@@H](O)[C@]12C (stereo not given in full)
inactive: [1] 26.4% | [2] 9.8% | [3] 10.7% | [4] 9.55% | [5] -9.1% | [6] -2.85%

CCOCNC(=O)Nc1ccccc1
inactive: [1] -5.4% | [2] -15.6% | [3] 7% | [4] -37.5% | [5] 0.35% | [6] 3.9%

O=c1ccn2cnc3c(ncn3C3OC(CO)C(O)C3O)c2n1 (stereo not given)
inactive: [1] 4.8% | [2] 9% | [3] 10.2% | [4] 7.2% | [5] -10.9% | [6] 9.85%

C#CCOCCC(C(=O)O)C(=O)O
inactive: [1] 9.9% | [2] 5.45% | [3] 8.6% | [4] -1.7% | [5] 11.9% | [6] 2.7%

NC(=S)NNC(=O)/C(=C/c1ccc(/C=C(\NC(=O)c2ccccc2)C(=O)NNC(N)=S)cc1)NC(=O)c1ccccc1
inactive: [1] 32.8% | [2] 27% | [3] 29.3% | [4] 39.8% | [5] 39.2% | [6] 31.8%
